Experiments:
Experiment in all cases: SPOT peptide array binding signal intensity (averaged, normalized) (arbitrary units (background-subtracted, floor 0; scale differs between SH3 domains)); higher = stronger binding of the SH3 domain to the peptide
AgAbp1 = biological target: AgAbp1
Summary of the method: (§1)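 Four yeast species supplied the SH3 domains, which were expressed as GST fusions in E. coli BL21(DE3) and purified on glutathione Sepharose. Incubation with cellulose membranes carrying synthetic 15-mer peptides, cysteines exchanged for serines, ran overnight at 4°C at 10 μg/ml in TBS-based blocking buffer. Binding signal is reported as normalized, background-subtracted spot intensity averaged over replicates, in arbitrary units not shared between domains.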

AgBbc1 = biological target: AgBbc1
Summary of the method: as §1

AgBem1-D1 = biological target: AgBem1-D1
Summary of the method: as §1

AgBzz1-D1 = biological target: AgBzz1-D1
Summary of the method: as §1

AgBzz1-D2 = biological target: AgBzz1-D2
Summary of the method: as §1

AgCyk3 = biological target: AgCyk3
Summary of the method: as §1

AgFus1 = biological target: AgFus1
Summary of the method: as §1

AgHof1 = biological target: AgHof1
Summary of the method: as §1

AgHse1 = biological target: AgHse1
Summary of the method: as §1

AgLsb1 = biological target: AgLsb1
Summary of the method: as §1

AgLsb4 = biological target: AgLsb4
Summary of the method: as §1

AgMyo5 = biological target: AgMyo5
Summary of the method: as §1

AgNbp2 = biological target: AgNbp2
Summary of the method: as §1

AgRvs167 = biological target: AgRvs167
Summary of the method: as §1

AgSho1 = biological target: AgSho1
Summary of the method: as §1

AgSla1-D1-D2 = biological target: AgSla1-D1-D2
Summary of the method: as §1

AgSla1-D3 = biological target: AgSla1-D3
Summary of the method: as §1

CaAbp1-D1 = biological target: CaAbp1-D1
Summary of the method: as §1

CaAbp1-D2 = biological target: CaAbp1-D2
Summary of the method: as §1

CaBbc1 = biological target: CaBbc1
Summary of the method: as §1

CaBem1-D1 = biological target: CaBem1-D1
Summary of the method: as §1

CaBzz1-D1 = biological target: CaBzz1-D1
Summary of the method: as §1

CaBzz1-D2 = biological target: CaBzz1-D2
Summary of the method: as §1

CaCyk3 = biological target: CaCyk3
Summary of the method: as §1

CaFus1 = biological target: CaFus1
Summary of the method: as §1

CaHof1 = biological target: CaHof1
Summary of the method: as §1

CaHse1 = biological target: CaHse1
Summary of the method: as §1

CaLsb1 = biological target: CaLsb1
Summary of the method: as §1

CaLsb4 = biological target: CaLsb4
Summary of the method: as §1

CaMyo5 = biological target: CaMyo5
Summary of the method: as §1

CaNbp2 = biological target: CaNbp2
Summary of the method: as §1

CaRvs167 = biological target: CaRvs167
Summary of the method: as §1

CaRvs167-3 = biological target: CaRvs167-3
Summary of the method: as §1

CaSho1 = biological target: CaSho1
Summary of the method: as §1

CaSla1-D1-D2 = biological target: CaSla1-D1-D2
Summary of the method: as §1

CaSla1-D3 = biological target: CaSla1-D3
Summary of the method: as §1

ScAbp1 = biological target: ScAbp1
Summary of the method: as §1

ScBbc1 = biological target: ScBbc1
Summary of the method: as §1

ScBem1-D1 = biological target: ScBem1-D1
Summary of the method: as §1

ScBzz1-D1 = biological target: ScBzz1-D1
Summary of the method: as §1

ScBzz1-D2 = biological target: ScBzz1-D2
Summary of the method: as §1

ScCyk3 = biological target: ScCyk3
Summary of the method: as §1

ScFus1 = biological target: ScFus1
Summary of the method: as §1

ScHof1 = biological target: ScHof1
Summary of the method: as §1

ScHse1 = biological target: ScHse1
Summary of the method: as §1

ScLsb1 = biological target: ScLsb1
Summary of the method: as §1

ScLsb2 = biological target: ScLsb2
Summary of the method: as §1

ScLsb3 = biological target: ScLsb3
Summary of the method: as §1

ScLsb4 = biological target: ScLsb4
Summary of the method: as §1

ScMyo3 = biological target: ScMyo3
Summary of the method: as §1

ScMyo5 = biological target: ScMyo5
Summary of the method: as §1

ScNbp2 = biological target: ScNbp2
Summary of the method: as §1

ScPex13 = biological target: ScPex13
Summary of the method: as §1

ScRvs167 = biological target: ScRvs167
Summary of the method: as §1

ScSho1 = biological target: ScSho1
Summary of the method: as §1

ScSla1-D1-D2 = biological target: ScSla1-D1-D2
Summary of the method: as §1

ScSla1-D3 = biological target: ScSla1-D3
Summary of the method: as §1

SpAbp1-D1 = biological target: SpAbp1-D1
Summary of the method: as §1

SpBbc1 = biological target: SpBbc1
Summary of the method: as §1

SpBzz1-D1 = biological target: SpBzz1-D1
Summary of the method: as §1

SpBzz1-D2 = biological target: SpBzz1-D2
Summary of the method: as §1

SpCyk3 = biological target: SpCyk3
Summary of the method: as §1

SpHof1 = biological target: SpHof1
Summary of the method: as §1

SpHof1-2 = biological target: SpHof1-2
Summary of the method: as §1

SpHof1-3 = biological target: SpHof1-3
Summary of the method: as §1

SpHse1 = biological target: SpHse1
Summary of the method: as §1

SpLsb1 = biological target: SpLsb1
Summary of the method: as §1

SpLsb4 = biological target: SpLsb4
Summary of the method: as §1

SpMyo1 = biological target: SpMyo1
Summary of the method: as §1

SpNbp2 = biological target: SpNbp2
Summary of the method: as §1

SpPex13 = biological target: SpPex13
Summary of the method: as §1

SpRvs167 = biological target: SpRvs167
Summary of the method: as §1

SpSla1-D1-D2 = biological target: SpSla1-D1-D2
Summary of the method: as §1

SpSla1-D3 = biological target: SpSla1-D3
Summary of the method: as §1

## SKSRLLIELPEGFFT
AgAbp1
  SPOT peptide array binding signal intensity: 2
AgBbc1
  SPOT peptide array binding signal intensity: 0.5
AgBem1-D1
  SPOT peptide array binding signal intensity: ≤ 0
AgBzz1-D1
  SPOT peptide array binding signal intensity: 59
AgBzz1-D2
  SPOT peptide array binding signal intensity: 78
AgCyk3
  SPOT peptide array binding signal intensity: 1
AgFus1
  SPOT peptide array binding signal intensity: 322
AgHof1
  SPOT peptide array binding signal intensity: 18.5
AgHse1
  SPOT peptide array binding signal intensity: 16
AgLsb1
  SPOT peptide array binding signal intensity: ≤ 0
AgLsb4
  SPOT peptide array binding signal intensity: 46
AgMyo5
  SPOT peptide array binding signal intensity: ≤ 0
AgNbp2
  SPOT peptide array binding signal intensity: ≤ 0
AgRvs167
  SPOT peptide array binding signal intensity: 0.5
AgSho1
  SPOT peptide array binding signal intensity: ≤ 0
AgSla1-D1-D2
  SPOT peptide array binding signal intensity: 67
AgSla1-D3
  SPOT peptide array binding signal intensity: 0.25
CaAbp1-D1
  SPOT peptide array binding signal intensity: ≤ 0
CaAbp1-D2
  SPOT peptide array binding signal intensity: ≤ 0
CaBbc1
  SPOT peptide array binding signal intensity: 19.5
CaBem1-D1
  SPOT peptide array binding signal intensity: 8.5
CaBzz1-D1
  SPOT peptide array binding signal intensity: 82.5
CaBzz1-D2
  SPOT peptide array binding signal intensity: 18.8
CaCyk3
  SPOT peptide array binding signal intensity: ≤ 0
CaFus1
  SPOT peptide array binding signal intensity: 1020
CaHof1
  SPOT peptide array binding signal intensity: ≤ 0
CaHse1
  SPOT peptide array binding signal intensity: 5.25
CaLsb1
  SPOT peptide array binding signal intensity: ≤ 0
CaLsb4
  SPOT peptide array binding signal intensity: ≤ 0
CaMyo5
  SPOT peptide array binding signal intensity: 117
CaNbp2
  SPOT peptide array binding signal intensity: 34.5
CaRvs167
  SPOT peptide array binding signal intensity: 1.83
CaRvs167-3
  SPOT peptide array binding signal intensity: 51.8
CaSho1
  SPOT peptide array binding signal intensity: 56.5
CaSla1-D1-D2
  SPOT peptide array binding signal intensity: ≤ 0
CaSla1-D3
  SPOT peptide array binding signal intensity: 22
ScAbp1
  SPOT peptide array binding signal intensity: ≤ 0
ScBbc1
  SPOT peptide array binding signal intensity: 1
ScBem1-D1
  SPOT peptide array binding signal intensity: 11.5
ScBzz1-D1
  SPOT peptide array binding signal intensity: 75.5
ScBzz1-D2
  SPOT peptide array binding signal intensity: 125
ScCyk3
  SPOT peptide array binding signal intensity: 7
ScFus1
  SPOT peptide array binding signal intensity: 317
ScHof1
  SPOT peptide array binding signal intensity: 1.5
ScHse1
  SPOT peptide array binding signal intensity: 89
ScLsb1
  SPOT peptide array binding signal intensity: ≤ 0
ScLsb2
  SPOT peptide array binding signal intensity: ≤ 0
ScLsb3
  SPOT peptide array binding signal intensity: ≤ 0
ScLsb4
  SPOT peptide array binding signal intensity: ≤ 0
ScMyo3
  SPOT peptide array binding signal intensity: 1
ScMyo5
  SPOT peptide array binding signal intensity: 0.5
ScNbp2
  SPOT peptide array binding signal intensity: ≤ 0
ScPex13
  SPOT peptide array binding signal intensity: ≤ 0
ScRvs167
  SPOT peptide array binding signal intensity: 0.667
ScSho1
  SPOT peptide array binding signal intensity: 145
ScSla1-D1-D2
  SPOT peptide array binding signal intensity: ≤ 0
ScSla1-D3
  SPOT peptide array binding signal intensity: 15
SpAbp1-D1
  SPOT peptide array binding signal intensity: ≤ 0
SpBbc1
  SPOT peptide array binding signal intensity: ≤ 0
SpBzz1-D1
  SPOT peptide array binding signal intensity: 68.5
SpBzz1-D2
  SPOT peptide array binding signal intensity: 0.25
SpCyk3
  SPOT peptide array binding signal intensity: 1
SpHof1
  SPOT peptide array binding signal intensity: 204
SpHof1-2
  SPOT peptide array binding signal intensity: 13.5
SpHof1-3
  SPOT peptide array binding signal intensity: 7.5
SpHse1
  SPOT peptide array binding signal intensity: 45.5
SpLsb1
  SPOT peptide array binding signal intensity: ≤ 0
SpLsb4
  SPOT peptide array binding signal intensity: ≤ 0
SpMyo1
  SPOT peptide array binding signal intensity: 0.5
SpNbp2
  SPOT peptide array binding signal intensity: ≤ 0
SpPex13
  SPOT peptide array binding signal intensity: ≤ 0
SpRvs167
  SPOT peptide array binding signal intensity: 2
SpSla1-D1-D2
  SPOT peptide array binding signal intensity: ≤ 0
SpSla1-D3
  SPOT peptide array binding signal intensity: ≤ 0
